# Results from PubChem BioAssay (EPA / NIEHS).
# Where “and” joins values, the source holds several entries; their conditions need not be identical. Equal values may be shown once. Records with an inconclusive call do not appear. Where a structure was tested more than once in an assay, its records may differ in their call. Calls of active or inactive are those of the source. Rule for the calls: active = hit-call score of the fitted dose curve at least 0.9, where 1 is the maximum; inconclusive = response in the unintended direction; inactive = score below 0.9.
# What was measured:
# [1] = target: Mitogen-activated protein kinase 3 (Homo sapiens) (UniProt P27361); assay: NVS_ENZ_hMAPK3: NovaScreen (NVS) Enzymatic Assay for human Mitogen-Activated Protein Kinase 3 (MAPK 3) (AID 2283177)
# In short: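 Chemicals were first tested in duplicate at 25 uM, with hits re-run as concentration series (max 50 uM). Recombinant enzyme activity, measured 1 h post-dose in a cell-free format, was read by fluorescence/mobility shift relative to DMSO.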
# [2] = target: Glycogen synthase kinase-3 beta (Homo sapiens) (UniProt P49841); assay: NVS_ENZ_hGSK3b: NovaScreen (NVS) Enzymatic Assay for human Glycogen Synthase Kinase-3 beta (GSK3b) (AID 2283165)
# In short: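 Recombinant enzyme with specific fluorescent substrate, 1 h, product separated by electrophoretic mobility shift. Primary duplicate screen at 25 uM; actives (e.g. 30% inhibition) followed in singleton concentration-response to 50 uM. Signal loss fitted versus DMSO.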
# [3] = target: human Janus Kinase 2 (Jak2), JAK2 (gene 3717) (UniProt O60674); assay: NVS_ENZ_hJak2: NovaScreen (NVS) Enzymatic Assay for human Janus Kinase 2 (Jak2) (AID 2283169)
# In short: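 Single-point duplicate screen at 25 uM, with hits run in concentration series to a 50 uM top dose. Substrate-product separation by mobility shift with fluorescence detection, 1 h post-dosing; DMSO baseline.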
# [4] = target: human MET Proto-Oncogene, Receptor Tyrosine Kinase (MET), MET (gene 4233) (UniProt P08581); assay: NVS_ENZ_hMet: NovaScreen (NVS) Enzymatic Assay for human MET Proto-Oncogene, Receptor Tyrosine Kinase (MET) (AID 2283180)
# Protocol: (§1) NVS_ENZ_hMet is a biochemical, single-readout assay that uses extracted gene-proteins in a cell-free assay. Measurements were taken 1 hour after chemical dosing in a 384-well plate.NVS_ENZ_hMet is one of one assay component(s) measured or calculated from the NVS_ENZ_hMet assay. It is designed to make measurements of enzyme activity, a form of enzyme reporter, as detected with fluorescence intensity signals by Fluorescence and electrophoretic mobility shift technology.Data from the assay component NVS_ENZ_hMet was analyzed into 1 assay endpoint. This assay endpoint, NVS_ENZ_hMet, was analyzed in the positive analysis fitting direction relative to DMSO as the negative control and baseline of activity. Using a type of enzyme reporter, loss-of-signal activity can be used to understand changes in the enzymatic activity as they relate to the gene MET. Furthermore, this assay endpoint can be referred to as a primary readout, because this assay has produced multiple assay endpoints where this one serves a enzymatic activity function. To generalize the intended target to other relatable targets, this assay endpoint is annotated to the kinase intended target family, where the subfamily is receptor tyrosine kinase.
# Binding assays used specific radioligands (tritiated, iodinated) with non-radioactive competitive displacement ligands in agonist or antagonist protocols (as indicated) and various reference compounds and inhibitors to titrate specific binding to receptors and transporters. Most enzyme assays (CYPs, kinases, phosphatases, proteases, HDACs) used recombinant protein and specific substrates (fluorescence mostly, some colorimetric and radioactive) and inhibitors, followed by a biochemical separation of substrate and product. All assays for the biochemical HTS were initially run in duplicate at a single concentration (10 uM for CYP450 assays and 25 uM for all others). Assay-chemical combinations meeting a pre-defined threshold (e.g., 30% inhibition and other criteria defined below) were then run in singleton concentration-response format with maximum concentration of 20 uM for CYPs and 50 uM for all others. Each assay was run with positive and negative controls, and concurrent controls on every plate. The follow-up (secondary) screen tested active chemical-pairs in concentration series, as well as a few additional assays not tested in the primary screen, some selected negative inactives, and several cases re-run in the concentration series for confirmatory purposes.
# [5] = target: human Mitogen-Activated Protein Kinase 1 (MAPK 1), MAPK1 (gene 5594) (UniProt P28482); assay: NVS_ENZ_hMAPK1: NovaScreen (NVS) Enzymatic Assay for human Mitogen-Activated Protein Kinase 1 (MAPK 1) (AID 2283175)
# In short: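 Cell-free recombinant human MAPK1 enzymatic assay, fluorescence/electrophoretic mobility shift read at 1 h; loss of signal vs DMSO. Primary screen in duplicate at 25 uM; actives (e.g. ≥30% inhibition) run as concentration-response up to 50 uM.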
# [6] = target: human IkappaB Kinase alpha (IKKa), CHUK (gene 1147) (UniProt O15111); assay: NVS_ENZ_hIKKa: NovaScreen (NVS) Enzymatic Assay for human IkappaB Kinase alpha (IKKa) (AID 2283167)
# In short: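 Compounds first run in duplicate at 25 uM, those meeting threshold (e.g. 30% inhibition) retested to maximum 50 uM. Enzyme activity of recombinant IKKa measured by fluorescence with electrophoretic mobility shift separation, 1 hour post-dosing, DMSO baseline.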
# [7] = target: Protein deacetylase HDAC6 (Homo sapiens) (UniProt Q9UBN7); assay: NVS_ENZ_hHDAC6: NovaScreen (NVS) Enzymatic Assay for human Histone Deacetylase 6 (HDAC6) (AID 2283164)
# Protocol: as §1, with “NVS_ENZ_hHDAC6” for “NVS_ENZ_hMet”, “plate.NVS_ENZ_hHDAC6” for “plate.NVS_ENZ_hMet”, “NVS_ENZ_hHDAC6,” for “NVS_ENZ_hMet,”, “HDAC6.” for “MET.”, “hydrolase” for “kinase”, “histone deacetylase.” for “receptor tyrosine kinase.”
# Binding assays used specific radioligands (tritiated, iodinated) with non-radioactive competitive displacement ligands in agonist or antagonist protocols (as indicated) and various reference compounds and inhibitors to titrate specific binding to receptors and transporters. Most enzyme assays (CYPs, kinases, phosphatases, proteases, HDACs) used recombinant protein and specific substrates (fluorescence mostly, some colorimetric and radioactive) and inhibitors, followed by a biochemical separation of substrate and product. All assays for the biochemical HTS were initially run in duplicate at a single concentration (10 uM for CYP450 assays and 25 uM for all others). […]
# [8] = target: Histone deacetylase 3 (Homo sapiens) (UniProt O15379); assay: NVS_ENZ_hHDAC3: NovaScreen (NVS) Enzymatic Assay for human Histone Deacetylase 3 (HDAC3) (AID 2283163)
# Protocol: as §1, with “NVS_ENZ_hHDAC3” for “NVS_ENZ_hMet”, “plate.NVS_ENZ_hHDAC3” for “plate.NVS_ENZ_hMet”, “NVS_ENZ_hHDAC3,” for “NVS_ENZ_hMet,”, “HDAC3.” for “MET.”, “hydrolase” for “kinase”, “histone deacetylase. […]” for “receptor tyrosine kinase.”
# [9] = target: human LYN Proto-Oncogene, Src family Tyrosine Kinase (LynA), LYN (gene 4067) (UniProt P07948); assay: NVS_ENZ_hLynA: NovaScreen (NVS) Enzymatic Assay for human LYN Proto-Oncogene, Src family Tyrosine Kinase (LynA) (AID 2283173)
# Protocol: as §1, with “NVS_ENZ_hLynA” for “NVS_ENZ_hMet”, “plate.NVS_ENZ_hLynA” for “plate.NVS_ENZ_hMet”, “NVS_ENZ_hLynA,” for “NVS_ENZ_hMet,”, “LYN.” for “MET.”, “non-receptor” for “receptor”, “kinase. […]” for “kinase.”
# [10] = target: human MAP Kinase-Activated Protein Kinase 2 (MAPKAPK2), MAPKAPK2 (gene 9261) (UniProt P49137); assay: NVS_ENZ_hMAPKAPK2: NovaScreen (NVS) Enzymatic Assay for human MAP Kinase-Activated Protein Kinase 2 (MAPKAPK2) (AID 2283178)
# Protocol: as §1, with “NVS_ENZ_hMAPKAPK2” for “NVS_ENZ_hMet”, “plate.NVS_ENZ_hMAPKAPK2” for “plate.NVS_ENZ_hMet”, “NVS_ENZ_hMAPKAPK2,” for “NVS_ENZ_hMet,”, “MAPKAPK2.” for “MET.”, “serine/threonine” for “receptor tyrosine”, “kinase. […]” for “kinase.”
# Chain of human MET Proto-Oncogene, Receptor Tyrosine Kinase (MET), MET (gene 4233) (P08581 whole entry, looked up): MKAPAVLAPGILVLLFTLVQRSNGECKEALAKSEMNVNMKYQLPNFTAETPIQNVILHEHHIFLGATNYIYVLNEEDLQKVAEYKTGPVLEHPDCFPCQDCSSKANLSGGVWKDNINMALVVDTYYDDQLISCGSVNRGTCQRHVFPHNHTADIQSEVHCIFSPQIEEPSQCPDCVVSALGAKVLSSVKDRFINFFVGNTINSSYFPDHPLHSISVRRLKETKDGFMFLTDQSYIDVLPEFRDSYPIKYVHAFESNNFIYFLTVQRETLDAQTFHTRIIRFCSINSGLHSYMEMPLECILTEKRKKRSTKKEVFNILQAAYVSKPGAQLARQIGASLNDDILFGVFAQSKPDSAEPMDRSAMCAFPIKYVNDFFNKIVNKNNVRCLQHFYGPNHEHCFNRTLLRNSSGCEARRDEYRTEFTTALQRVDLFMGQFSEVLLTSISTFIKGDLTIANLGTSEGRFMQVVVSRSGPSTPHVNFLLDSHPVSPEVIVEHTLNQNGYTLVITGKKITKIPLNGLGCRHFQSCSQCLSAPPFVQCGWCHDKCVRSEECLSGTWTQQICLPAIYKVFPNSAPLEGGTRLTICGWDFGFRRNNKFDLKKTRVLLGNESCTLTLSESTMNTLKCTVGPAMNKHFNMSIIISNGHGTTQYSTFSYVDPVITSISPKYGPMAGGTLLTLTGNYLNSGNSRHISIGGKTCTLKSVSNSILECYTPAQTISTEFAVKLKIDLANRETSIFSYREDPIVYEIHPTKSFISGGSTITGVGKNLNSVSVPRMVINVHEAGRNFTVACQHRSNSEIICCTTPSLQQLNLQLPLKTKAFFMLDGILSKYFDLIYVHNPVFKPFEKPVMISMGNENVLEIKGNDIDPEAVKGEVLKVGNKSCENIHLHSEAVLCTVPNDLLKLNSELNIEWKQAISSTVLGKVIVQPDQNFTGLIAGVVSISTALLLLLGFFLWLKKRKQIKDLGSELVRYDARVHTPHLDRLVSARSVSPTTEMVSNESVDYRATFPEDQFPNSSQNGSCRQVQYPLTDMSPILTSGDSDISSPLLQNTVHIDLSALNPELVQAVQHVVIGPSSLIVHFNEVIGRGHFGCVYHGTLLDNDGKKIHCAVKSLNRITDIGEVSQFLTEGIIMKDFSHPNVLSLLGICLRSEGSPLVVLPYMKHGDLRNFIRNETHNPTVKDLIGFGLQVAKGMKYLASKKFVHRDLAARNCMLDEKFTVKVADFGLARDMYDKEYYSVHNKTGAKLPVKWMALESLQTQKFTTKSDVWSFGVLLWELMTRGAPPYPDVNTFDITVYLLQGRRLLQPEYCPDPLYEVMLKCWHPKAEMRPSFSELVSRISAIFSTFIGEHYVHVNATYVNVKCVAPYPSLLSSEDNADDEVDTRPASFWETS
# Chain of Protein deacetylase HDAC6 (Homo sapiens) (Q9UBN7 whole entry, looked up): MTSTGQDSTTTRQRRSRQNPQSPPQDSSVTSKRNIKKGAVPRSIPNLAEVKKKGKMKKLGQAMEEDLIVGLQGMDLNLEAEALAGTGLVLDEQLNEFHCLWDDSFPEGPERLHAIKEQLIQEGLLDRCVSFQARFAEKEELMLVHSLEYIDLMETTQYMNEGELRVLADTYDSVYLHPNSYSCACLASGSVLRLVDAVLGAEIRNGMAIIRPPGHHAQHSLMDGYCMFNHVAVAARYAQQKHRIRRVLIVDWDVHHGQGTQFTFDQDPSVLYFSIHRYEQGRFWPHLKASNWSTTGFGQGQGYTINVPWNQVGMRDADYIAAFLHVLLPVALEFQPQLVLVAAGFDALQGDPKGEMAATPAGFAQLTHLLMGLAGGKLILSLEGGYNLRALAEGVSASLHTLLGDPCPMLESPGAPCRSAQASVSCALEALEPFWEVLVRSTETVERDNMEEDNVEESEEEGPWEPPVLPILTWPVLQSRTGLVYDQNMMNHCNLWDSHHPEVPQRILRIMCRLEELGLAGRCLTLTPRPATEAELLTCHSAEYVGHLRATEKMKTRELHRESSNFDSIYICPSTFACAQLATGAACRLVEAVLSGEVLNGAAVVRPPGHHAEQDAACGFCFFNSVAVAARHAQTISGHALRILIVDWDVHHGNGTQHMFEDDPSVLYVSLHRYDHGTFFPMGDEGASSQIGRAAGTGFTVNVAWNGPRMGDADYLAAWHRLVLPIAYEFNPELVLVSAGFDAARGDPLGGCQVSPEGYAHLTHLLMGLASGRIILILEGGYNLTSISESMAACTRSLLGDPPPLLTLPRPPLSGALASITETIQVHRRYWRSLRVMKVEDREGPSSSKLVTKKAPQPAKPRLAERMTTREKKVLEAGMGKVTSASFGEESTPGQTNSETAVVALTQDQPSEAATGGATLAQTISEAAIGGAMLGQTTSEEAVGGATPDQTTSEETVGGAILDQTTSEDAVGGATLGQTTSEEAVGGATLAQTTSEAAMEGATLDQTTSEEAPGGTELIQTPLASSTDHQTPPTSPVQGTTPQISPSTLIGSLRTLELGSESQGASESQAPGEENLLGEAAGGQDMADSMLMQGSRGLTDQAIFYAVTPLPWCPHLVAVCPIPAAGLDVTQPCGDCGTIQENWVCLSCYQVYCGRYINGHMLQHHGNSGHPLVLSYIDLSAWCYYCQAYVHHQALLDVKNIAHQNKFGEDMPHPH
# Chain of Glycogen synthase kinase-3 beta (Homo sapiens) (P49841 whole entry, looked up): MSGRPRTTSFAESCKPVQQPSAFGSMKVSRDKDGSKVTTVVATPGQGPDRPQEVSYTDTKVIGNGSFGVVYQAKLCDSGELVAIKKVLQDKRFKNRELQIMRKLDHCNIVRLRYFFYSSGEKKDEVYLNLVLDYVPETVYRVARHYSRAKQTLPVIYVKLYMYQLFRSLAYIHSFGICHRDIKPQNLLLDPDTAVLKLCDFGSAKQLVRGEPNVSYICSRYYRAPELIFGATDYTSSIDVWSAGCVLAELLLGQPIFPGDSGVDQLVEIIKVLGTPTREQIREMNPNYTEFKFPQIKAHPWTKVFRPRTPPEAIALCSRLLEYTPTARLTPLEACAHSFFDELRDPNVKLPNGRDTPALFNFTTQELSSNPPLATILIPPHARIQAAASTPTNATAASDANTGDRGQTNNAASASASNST
# Chain of human IkappaB Kinase alpha (IKKa), CHUK (gene 1147) (O15111 whole entry, looked up): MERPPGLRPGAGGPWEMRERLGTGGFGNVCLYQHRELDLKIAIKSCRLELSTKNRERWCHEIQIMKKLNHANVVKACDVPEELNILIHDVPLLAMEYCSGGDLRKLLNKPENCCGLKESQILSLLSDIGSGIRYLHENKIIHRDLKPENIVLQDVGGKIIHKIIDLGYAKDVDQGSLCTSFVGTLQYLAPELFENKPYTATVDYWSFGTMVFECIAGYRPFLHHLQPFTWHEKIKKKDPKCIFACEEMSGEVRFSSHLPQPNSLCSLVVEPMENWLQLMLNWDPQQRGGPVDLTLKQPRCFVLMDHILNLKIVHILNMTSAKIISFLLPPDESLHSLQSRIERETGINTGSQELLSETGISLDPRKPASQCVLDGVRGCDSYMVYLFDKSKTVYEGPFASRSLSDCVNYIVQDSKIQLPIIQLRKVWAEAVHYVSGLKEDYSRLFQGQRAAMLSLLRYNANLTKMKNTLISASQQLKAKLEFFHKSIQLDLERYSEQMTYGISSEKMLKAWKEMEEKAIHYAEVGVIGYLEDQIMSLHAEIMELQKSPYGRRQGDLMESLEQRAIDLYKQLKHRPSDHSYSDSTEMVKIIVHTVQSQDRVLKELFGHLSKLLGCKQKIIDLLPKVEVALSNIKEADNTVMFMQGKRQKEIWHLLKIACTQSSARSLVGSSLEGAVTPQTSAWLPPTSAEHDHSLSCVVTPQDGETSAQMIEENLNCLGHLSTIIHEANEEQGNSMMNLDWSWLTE
# Chain of Mitogen-activated protein kinase 3 (Homo sapiens) (P27361 whole entry, looked up): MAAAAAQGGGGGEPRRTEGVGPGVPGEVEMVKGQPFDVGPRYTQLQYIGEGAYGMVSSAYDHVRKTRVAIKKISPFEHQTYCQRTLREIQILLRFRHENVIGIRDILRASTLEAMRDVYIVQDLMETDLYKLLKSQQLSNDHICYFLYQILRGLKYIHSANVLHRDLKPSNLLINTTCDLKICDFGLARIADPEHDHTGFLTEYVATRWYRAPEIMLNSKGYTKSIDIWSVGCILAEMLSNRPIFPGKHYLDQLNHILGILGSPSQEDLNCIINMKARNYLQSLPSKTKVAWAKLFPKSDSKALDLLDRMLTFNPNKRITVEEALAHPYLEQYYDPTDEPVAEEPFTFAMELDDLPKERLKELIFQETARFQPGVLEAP
# Chain of Histone deacetylase 3 (Homo sapiens) (O15379 whole entry, looked up): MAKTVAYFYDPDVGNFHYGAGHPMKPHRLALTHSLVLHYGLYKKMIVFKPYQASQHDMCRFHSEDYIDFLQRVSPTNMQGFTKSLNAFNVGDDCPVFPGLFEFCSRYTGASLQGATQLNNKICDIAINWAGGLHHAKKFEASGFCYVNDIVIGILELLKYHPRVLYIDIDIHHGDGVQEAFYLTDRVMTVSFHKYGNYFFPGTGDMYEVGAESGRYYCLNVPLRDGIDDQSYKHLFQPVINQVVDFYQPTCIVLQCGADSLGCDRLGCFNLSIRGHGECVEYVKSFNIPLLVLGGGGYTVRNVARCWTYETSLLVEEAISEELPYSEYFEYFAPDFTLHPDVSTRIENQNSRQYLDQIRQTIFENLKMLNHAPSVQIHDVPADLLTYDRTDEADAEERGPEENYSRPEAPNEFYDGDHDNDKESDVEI
# Chain of human Mitogen-Activated Protein Kinase 1 (MAPK 1), MAPK1 (gene 5594) (P28482 whole entry, looked up): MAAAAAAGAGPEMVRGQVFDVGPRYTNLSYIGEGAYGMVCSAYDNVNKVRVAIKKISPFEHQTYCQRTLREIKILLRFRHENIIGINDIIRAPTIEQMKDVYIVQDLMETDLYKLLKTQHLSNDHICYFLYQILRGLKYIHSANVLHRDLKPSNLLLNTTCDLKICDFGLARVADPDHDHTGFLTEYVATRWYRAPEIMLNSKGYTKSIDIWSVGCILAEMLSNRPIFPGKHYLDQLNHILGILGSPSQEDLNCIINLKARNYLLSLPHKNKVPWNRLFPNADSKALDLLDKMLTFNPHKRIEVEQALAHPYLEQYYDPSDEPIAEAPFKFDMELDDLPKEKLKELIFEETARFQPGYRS
structure (smiles),measurement,setting,value
CCNc1nc(Cl)nc(NCC)n1,outcome,[1],inactive
CCCN(CCC)c1c([N+](=O)[O-])cc(S(N)(=O)=O)cc1[N+](=O)[O-],outcome,[2],inactive
same,outcome,[3],inactive
same,outcome,[4],inactive
C=CCC1=C(C)[C@@H](OC(=O)[C@@H]2[C@@H](C=C(C)C)C2(C)C)CC1=O,outcome,[5],inactive
same,outcome,[1],inactive
Cc1ccc(-c2c(Cl)nc(C#N)n2S(=O)(=O)N(C)C)cc1,AC50,[2],18.2 µM (active)
CO/C=C(/C(=O)OC)c1ccccc1Oc1cc(Oc2ccccc2C#N)ncn1,outcome,[6],inactive
COc1nc(C)nc(NC(=O)NS(=O)(=O)c2ccccc2CCC(F)(F)F)n1,outcome,[4],inactive
CS/C(C)=N/OC(=O)N(C)SN(C)C(=O)O/N=C(\C)SC,outcome,[7],inactive
CCCCNC(=O)OCC#CI,AC50,[8],17.5 µM (active) and 14.6 µM (active)
same,AC50,[7],25 µM (active)
same,outcome,[7],inactive
same,outcome,[9],inactive
CN(C)C(=S)SSC(=S)N(C)C,outcome,[4],inactive
COc1cnc(OC)n2nc(NS(=O)(=O)c3c(OCC(F)F)cccc3C(F)(F)F)nc12,outcome,[1],inactive
COc1ccc(C(c2ccc(OC)cc2)C(Cl)(Cl)Cl)cc1,outcome,[1],inactive
COC(=O)c1ccccc1C(=O)OC,outcome,[9],inactive
CNC(=S)S,outcome,[2],inactive
same,outcome,[6],inactive
same,outcome,[1],inactive
same,outcome,[10],inactive
same,outcome,[4],inactive
COc1nc(C)nc(NC(=O)NS(=O)(=O)c2ccccc2Cl)n1,outcome,[2],inactive
CC(C)(C)c1ccc(CSc2cnn(C(C)(C)C)c(=O)c2Cl)cc1,outcome,[6],inactive
